From PubChem BioAssay AID1893 (NMMLSC, 2009)
In all, about 5,900 compounds went through this assay and about 120 (2%) were called active. Rule as the data show it: active = percent response mostly above about 71% (no sharp cut-off); inactive = mostly below about 38%. These entries were drawn from the full list.

Test system: MEKK2 (MAP3K2) mutant PB1 domain binding MEK5, human
Experiment: mutant MEKK2 PB1-MEK5 binding signal retest – biochemical, single concentration, multiplex bead flow cytometry, confirmation (AID 1893);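 also: higher means compound restores mutant binding toward wildtype level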
Settings: Alexa488-MEK5 binding to MEKK2 mutant, at 10 µM, hits give high values

Percent response, inactive:
Cc1c(-c2ccccc2)cn2c1-c1ccc(C)n1CC2 0%
CCCN(CCC)c1nc2c(C)cccn2c(=O)c1/C=C1/SC(=S)N(Cc2ccco2)C1=O -17%
O=C(O)c1cccnc1NC1CCCC1 13%
CCCc1nnc(SCC(=O)N2C(C)CCCC2C)n1CC (stereo unspecified) 10%
C/C=C/c1ccc(OCCCCN2CCC(C)CC2)c(OC)c1 4%
CNC(C)C#Cc1ccc2sc3cc(OC)c(OC)cc3c(=O)c2c1 (stereo unspecified) 16%
Cc1cc(C(=O)OCC(=O)N2c3ccccc3NC(=O)C2(C)C)c(C)n1-c1ccccc1 1%
Cc1ccc(NC(=O)COc2ccc(-n3ccnc3)cc2)cc1Cl 21%
Cc1ccc(C(=O)NC(=S)Nc2ccc3[nH]c(=O)[nH]c3c2)cc1C 4%
O=C1Nc2ccc(Br)cc2/C1=N/N=C/C1=C(N2CCOCC2)C(=C\c2ccccc2)/CC1 -20%
C#CCOCCOCCOCCNc1nc(N2CCN(C(=O)[C@H](CCCCN)n3cc([C@@H](N)C(C)CC)nn3)CC2)nc(N2CCN(C(=O)[C@H](Cc3ccc(O)cc3)n3cc([C@@H](N)C(C)CC)nn3)CC2)n1 (stereo partly specified) 52%
COc1ccc(S(=O)(=O)Nc2ccc3oc(C)c(C(C)=O)c3c2)cc1 -3%
O=C(Cc1cccs1)N/N=C/c1ccc(OCc2ccccc2)cc1 3%
N#C/C(=C\C1=C(N2CCOCC2)C(=C\c2ccccc2)/CC1)C(=O)Nc1ccccc1F -38%
Cc1cc(C)nc(-n2ncc3c2CC(c2ccc(C(C)C)cc2)CC3=O)n1 (stereo unspecified) 0%
Cc1ccc(Nc2nc(CSc3nnc(-c4ccncc4)n3-c3ccccc3C)cs2)cc1 1%
COc1ccc(N2CCN(Cc3nnc(-c4ccccc4)o3)CC2)cc1 -5%
Cc1nc(N=C(N)N)nc2c(C)cccc12 10%
Cn1c(=NC(=O)CSCC(=O)N2CCOCC2)sc2ccccc21 -15%
Cc1cc(C)c(NC(=O)C[N+](C)(C)CC(O)COc2cccc3ccccc23)c(C)c1 (stereo unspecified) 35%
CCCCn1c(SCC(=O)NCCc2ccc(OC)c(OC)c2)nc2c1c(=O)n(C)c(=O)n2C 0%
CCOc1cc(C(=O)OCC(=O)Nc2cccc(C)c2)ccc1OCC(=O)N1CCOCC1 0%
COc1ccccc1N1CCN(CCCCOc2ccc(F)cc2)CC1 0%
Cc1ccc(S(=O)(=O)NC(=O)N2CCCC(C)(C)C2)cc1 -1%
O=C(O)c1cc(Cl)c(Cl)cc1C(=O)Nc1cccc2ncccc12 -2%
COc1ccc(-c2[nH]ncc2CN(C)Cc2c(C)n[nH]c2C)c(OC)c1 11%
CCN1CCN(c2nc(Nc3cc(OC)ccc3OC)nc(Nc3cc(OC)ccc3OC)n2)CC1 25%
C=CCn1c(=S)sc2c(=O)[nH]c(C)nc21 1%
O=C(NC1CCN(Cc2ccccc2)CC1)c1cc(Br)c(Br)[nH]1 18%
CC(=O)Nc1ccc(-c2nc3ccccc3o2)cc1 -2%
Cc1c(C#N)c2ncn(CC#N)c(=O)c2n1-c1ccccc1 -7%
O=C(NCC1CCCCC1)c1cc(S(=O)(=O)N2CCCCC2)ccc1N1CCOCC1 -16%
COc1cc(/C=C2\SC(=S)N(Nc3ncc(C(F)(F)F)cc3Cl)C2=O)cc(OC)c1OC -10%
Cc1nc2cc(S(=O)(=O)C(F)(F)F)ccc2s1 -1%
CN(C)CCCN(C(=O)c1ccc(S(=O)(=O)N2CCCc3ccccc32)cc1)c1nc2ccc(F)cc2s1 53%
O=C(c1ccco1)N1CCN(c2cccc(Cl)c2)CC1 0%
CCc1ccc2nc(Nc3ncc(C(C)=O)c(C)n3)nc(C)c2c1 0%
COc1cccc(CNCCc2c[nH]c3ccccc23)c1OCc1ccccc1F 9%
O=C(O)CC(Cc1ccccc1)C(=O)Nc1ccc([N+](=O)[O-])cc1 (stereo unspecified) -3%
COc1ccc(CC(=O)N2N=C(C)CC2(O)C(F)(F)F)cc1 (stereo unspecified) -3%
CC1CN(C(=O)c2ccccc2NS(=O)(=O)c2cccc([N+](=O)[O-])c2)CC(C)O1 (stereo unspecified) 0%
c1ccc(CN2CCC(N=C3NN=C(c4ccc5c(c4)OCCO5)CS3)CC2)cc1 52%
N/C(=N\OS(=O)(=O)c1cccc([N+](=O)[O-])c1)c1ccncc1 3%
Cn1c2ccccc2c(=O)c2c(=O)n(Cc3ccco3)c(COc3ccccc3)nc21 -6%
O=C(CC1SCCNC1=O)Nc1ccc(Cl)c(Cl)c1 (stereo unspecified) 4%
CCOC(=O)/C(C#N)=C/c1ccc(OCC(=O)Nc2ccccc2)c(OC)c1 1%
CC(C)C(=O)N1c2ccccc2NC2=C(C(=O)CCC2)C1c1ccc(N(C)C)cc1 (stereo unspecified) 10%
COc1ccccc1CC(=O)Nc1ccc([N+](=O)[O-])cc1OC 0%
COc1cc(C)nc(N2CCCC(C(=O)NCC(C)C)C2)n1 (stereo unspecified) -2%
CN(C)CCCN(C(=O)COc1ccccc1)c1nc2c(Cl)cccc2s1 18%
Cn1c(SCc2nc3ccccc3s2)nnc1-c1ccc2c(c1)OCO2 0%
COc1ccc(CCn2c(NN=C3CCCC3)nc3c2c(=O)[nH]c(=O)n3C)cc1 3%
Cc1cnc(NC(=O)Cn2cnc3c2c(=O)n(C)c(=O)n3C)s1 -16%
O=C(CSc1ccc(-c2ccc(F)cc2)nn1)Nc1ccc2c(c1)OCCO2 4%
COc1cc(CC(=O)N/N=C/c2ccccc2)c([N+](=O)[O-])cc1OC 4%
CN(CC(=O)Nc1cccc(F)c1)CC(=O)Nc1cccc([N+](=O)[O-])c1 -3%
Cc1cc(Cl)ccc1OCc1nc(-c2ccncc2)no1 -15%
O=C(OCc1cc(Cl)ccc1OC(F)F)c1cccnc1 -8%
N=c1c2c(-c3ccccc3)c(-c3ccccc3)n(Cc3ccccc3)c2ncn1CCCO 21%
CCOC(=O)c1c(NC(=O)c2ccc(S(=O)(=O)N(C)CC3CCCO3)cc2)sc2c1CC(C)(C)NC2(C)C (stereo unspecified) 7%
Cc1ccccc1-c1ccc(Nc2ccc(C(=O)N3CCOCC3)cc2)nn1 4%
